Shown are actives, neighbours in structure and some others; about 4.3% of the full set was active somewhere.
SMARCA2 activ: increases SMARCA2 function in MMTV reporter cells; AID 652017; activation, % at 9.1 µM; actives 1% (n = 370,000); MG213 cells, MMTV-luciferase reporter, dexamethasone, overnight; in the data active = activation above about 7.8%
HSF1 activator: increases HSF-1 driven luciferase reporter signal; NIH3T3-HGL HSF-1 luciferase reporter, MG132, 8 h; 100% = twice DMSO control signal; activation, % at 9 µM; actives 1.7% (n = 300,000);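 active = mean replicate activation of at least 50% with a set share of replicates each reaching 50%; inconclusive = only one of those two conditions met; inactive = mean below 50% and too few replicates reaching it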
HSF1 inhib: HSF1 inhibition; NIH3T3-HGL HSE-luciferase, MG132-induced, luminescence 8 h; hits give low values; activity change, negative = inhibition, % at 7.5 µM (by protocol); actives 0.77% (n = 300,000);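 active = more than half of replicate wells show activity change below -50%, luminescence cut by over half; inconclusive = some wells, but at most half, below -50%; inactive = no replicate well below -50%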;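 note: luciferase reports HSF-1 transcriptional activity via heat shock element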
esBAF inh: inhibitors of esBAF chromatin remodeling in mouse ES cells; Bmi1-luciferase knock-in reporter, 24 h; 100% = twice the neutral-well signal; reporter increase, % at 12.5 µM; actives 2% (n = 350,000); AID 602393; in the data active = activation above about 40%; inconclusive = no clear call, values can overlap the other calls;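 note: a rise in the Bmi1 reporter signal indicates esBAF inhibition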
MITF act: increases MITF-driven TRPM1 promoter luciferase signal. SK-MEL-5 TRPM1-promoter luciferase, 24 h; % of positive control, neutral wells = 0. activation, % at 12.5 µM. actives 0.75% (n = 300,000);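 active = mean activation of at least 80% with every replicate also reaching 80%; inconclusive = mean reaches 80% but some replicate falls short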
Wnt act: Wnt/beta-catenin pathway activation; AID 743398; Wnt/beta-catenin reporter cell assay, activator, plate reader; actives 1.2% (n = 300,000); activation, % at 9.35 µM; in the data active = activation above about 30%, passing the limit was not always enough; inconclusive = no clear call, values can overlap the other calls
Hits are given with their value; . = inactive; ? = inconclusive; / = not tested or not shown.

SMILES | SMARCA2 activ | HSF1 activator | HSF1 inhib | esBAF inh | MITF act | Wnt act
COc1ccccc1C(=O)Nc1cccc(N(C)S(C)(=O)=O)c1 | . | 50 | . | . | / | /
CC(C)(O)C#Cc1cccc(-c2nc(C(=O)O)cc3c2[C@H](CCO)N(S(=O)C(C)(C)C)C3)c1 (stereo not given in full) | / | / | / | . | / | /
CCCNC(=O)C[C@@H]1CC[C@@H]2[C@H](COC[C@@H](O)CN2C(=O)c2ccc(F)cc2)O1 | / | / | / | . | / | /
Cc1ccc(/C=C/C(=O)NCc2cccs2)cc1 | . | . | . | 46.2 | . | /
Cc1ccccc1CSc1nnc(-c2ccco2)n1Cc1ccco1 | . | 117.2 | . | / | . | .
Cc1cc(/C=C(\C#N)C(=O)NCc2cccs2)c(C)n1-c1ccccc1F | . | . | . | . | . | 51.7
CC(=O)NCCc1ccc(C(=O)COC(=O)c2cc(C)oc2C)cc1 | . | / | / | . | . | 37.4
O=C(Cc1ccc(Cl)cc1)Nc1ccc(N2CCN(C(=O)c3ccco3)CC2)cc1 | . | 80 | . | . | / | .
COc1ncccc1-c1nnn(-c2ccccc2)n1 | . | . | . | . | / | 53
O=C(COC(=O)Cn1cnc2ccccc21)Nc1ccc2c(c1)C(=O)c1ccccc1C2=O | . | . | . | / | . | 59.2
Cc1ccc(-c2nnc(-c3ccc(Br)cc3)o2)o1 | . | . | . | 64.1 | / | .
C[C@H]1CN([C@@H](C)CO)C(=O)Cc2cc(NC(=O)CCC(F)(F)F)ccc2O[C@@H]1CN(C)C(=O)Nc1cccc2ccccc12 | / | / | / | . | / | /
Cc1noc(C)c1S(=O)(=O)N(C)C[C@@H]1OCCCC[C@@H](C)Oc2ccc(NC(=O)NC3CCCCC3)cc2C(=O)N([C@@H](C)CO)C[C@@H]1C | / | / | / | . | / | /
COc1ccc(S(=O)(=O)N(C)C[C@@H]2OCCCC[C@@H](C)Oc3ccc(NC(=O)NC(C)C)cc3C(=O)N([C@H](C)CO)C[C@H]2C)cc1 | / | / | / | . | / | /
COC(=O)c1c(NC(=O)c2ccn(C)n2)sc2c1CCC2 | . | . | . | . | . | .
O=c1[nH]c(CSc2ncc(C(F)(F)F)cc2Cl)nc2ccccc12 | . | 63 | . | . | . | .
Oc1c(C(c2ccccn2)N2CCCCC2)cc(Cl)c2cccnc12 (stereo not given) | . | . | . | / | . | 59
CCC(=O)Nc1ccc2c(c1)ncn2C | . | . | . | . | . | .
CC(C)Oc1ccc(C(=O)NC2CCS(=O)(=O)C2)cc1 (stereo not given) | . | . | . | . | . | /
CC(=O)N(C)C[C@@H]1Oc2ncc(-c3cccc(C#N)c3)cc2C(=O)N([C@H](C)CO)C[C@@H]1C | / | / | / | . | / | /
COc1nc(Nc2ccc(C(C)C)cc2)nc(OC)n1 | . | . | . | 58 | . | /
O=C(OCc1csc(-c2ccccc2)n1)c1cccs1 | . | 91 | . | . | / | .
COc1cc(NC(=O)CN(C)S(=O)(=O)c2ccc(-c3ccc(=O)[nH]n3)s2)cc(OC)c1 | . | . | -91 | . | . | .
CCc1ccccc1NC(=O)c1cc2sccc2n1C | . | . | . | . | . | .
CC(C)C(=O)Nc1ccc(-c2csc(-c3ccccc3)n2)cc1 | . | . | . | 71 | 139 | /
SMILES | SMARCA2 activ | HSF1 activator | HSF1 inhib | esBAF inh | MITF act | Wnt act
C[C@@H]1CN([C@@H](C)CO)C(=O)c2cc(NC(=O)Nc3cccc4ccccc34)ccc2O[C@@H](C)CCCCO[C@H]1CN(C)Cc1ccc2c(c1)OCO2 | / | / | / | . | / | /
COc1ccccc1OCCNC(=O)CNC(=O)c1ccc(Cl)c(Cl)c1 | . | . | . | / | . | .
O=C(N/N=C/c1cn(-c2ccccc2)nc1-c1ccc2c(c1)OCCO2)c1ccncc1 | . | 107.3 | . | 53.3 | . | .
CCN(c1ccccc1)S(=O)(=O)c1ccc(Cl)c(C(=O)N2CCCC2)c1 | . | / | / | . | . | .
Cc1ccc2c(COC(=O)c3ccc(C)c(C)c3)cc(=O)oc2c1 | . | . | . | 45.6 | . | .
Cc1nn(-c2nc3ccccc3s2)c(N)c1-c1ccc(Cl)cc1 | . | . | . | / | . | 41
COC(=O)c1cn(C(=O)/C=C/c2ccc(OC)c(OC)c2)c2ccccc12 | . | 60.5 | . | / | . | .
NC(=O)c1ccc(NC(=O)c2ccc(CN3CCOCC3)cc2)cc1 | . | . | . | . | / | /
CCNc1nc(N)c(C(=O)c2ccc(Cl)s2)s1 | . | . | . | 43 | / | 58
Cc1ccc(Cl)c2c1=NC(=O)C=2c1[nH]c(=S)[nH]c1O | . | 125.5 | . | . | . | .
C[C@H]1CN([C@@H](C)CO)S(=O)(=O)c2ccc(C#CC3CC3)cc2O[C@H]1CN(C)Cc1ccncc1 | / | / | / | . | / | /

Compound activity as filed in PubChem BioAssay.
